TDP1 cell noCPT: qHTS for Inhibitors of human tyrosyl-DNA phosphodiesterase 1 (TDP1): qHTS in cells in absence of CPT; DT40 Tdp1-/- hTDP1 cells, no CPT, ATP luminescence, 48 h; AID 686978, 2013; 420,000 tested, 15% active; Potency, µM (top dose mostly 46.2 µM), inactives show top-dose activity change, negative = growth inhibition, most hits filed as inhibitors; note: potency is the fitted concentration of half-maximal effect; nearly all actives have a fitted effect of over 55% in size
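Readout: luminescence from CellTiter-Glo after 30 min in the dark at RT. Cells: DT40 Tdp1-/- with stable hTDP1, 400/well. Exposure: compounds alone, ≥48 hr, 37 °C.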
TDP1 cell CPT: growth inhibition of DT40 Tdp1-/-;hTDP1 cells with camptothecin (screen for TDP1 inhibitors); chicken DT40 Tdp1-/-;hTDP1 cells + 20 nM CPT, ATP luminescence, 48 h; Potency, µM (highest dose often 46.2 µM), without a hit: at the top dose activity change, negative = growth inhibition, hits mostly inhibitors; 420,000 tested, 12% active; note: potency is the fitted concentration of half-maximal effect; nearly all actives have a fitted effect of over 55% in size
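Cell growth measured by CellTiter-Glo luminescence after a minimum 48 h, 37 C compound exposure with 20 nM CPT in Tdp1-knockout DT40 cells stably expressing hTDP1, seeded 400/well; qHTS titration format.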
IL-1B inflam inh: inflammasome signaling inhibition, IL-1 beta readout | 360,000 tested, 4.7% active | activity change, % at 57.5 µM | THP-1 LPS/ATP IL-1B secretion, AlphaLISA, 16 h; stronger effect = lower value | AID 743279; in the data active = activity change below about -50%; inconclusive = mostly about -30% to -49%
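Secreted IL-1B measured by AlphaLISA bead assay after 16 h compound exposure of THP-1 cells; compounds (final up to 57.5 uM) added 1 h before LPS (250 ng/mL) and ATP (1.25 mM) stimulation; lower signal means less secretion.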
HT1080NT lethal: kills 2HG-producing HT-1080-NT fibrosarcoma cells. 360,000 tested, 1.6% active. Potency, µM (series often up to 46.1 µM), for inactives: top-dose activity, negative = less viability, hits mostly cytotoxic. HT-1080-NT fibrosarcoma viability, CellTiter-Glo ATP luminescence, 48 h;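 note: NT is the 2HG producing partner of a matched IDH1 knockdown line; potency is the fitted concentration of half-maximal effect; 0% = DMSO-treated cells and -100% = media-only wells without cells; nearly all actives have a fitted effect of over 55% in size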
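Compounds were tested in concentration-response format on HT-1080-NT cells for 48 hours at 37 degrees C. Cell viability came from CellTiter-Glo luminescence; curves were classified by r2, response magnitude and activity.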
HT1080 IDH1KD tx: toxicity to HT-1080 IDH1 knockdown cells (counter line). AID 686971. Potency, µM (highest dose often 46.1 µM), for inactives: top-dose activity, negative = toxicity, hits mostly cytotoxic. 360,000 tested, 2% active. HT-1080 IDH1 knockdown viability, ATP luminescence, 48 h;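 note: potency is the fitted concentration of half-maximal effect; 0% = DMSO wells and -100% = cell-free medium wells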
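HT-1080-IDH1KD cells (IDH1 knocked down), 750/well in RPMI with 5% FBS, treated with compound 48 h at 37 degrees C. Viability by CellTiter-Glo luminescence, normalised to DMSO and no-cell wells; concentration-response curves classed.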
* marks the source's active call; other numbers are inactive results; i = inactive; ? = inconclusive; . = not tested or not shown; [ ] = dose if it differs, or a comment. Compounds with a hit are over-represented: about 19% of the library has one in this group of screens. Unless noted, calls come from the whole dose curve; as a rule, active = well fitted curve in the direction sought with a large enough effect; inconclusive = small, poorly fitted or top-dose-only effect, or another doubt; inactive = no such curve, though single readings can be large; an effect the other way counts as inactive or inconclusive. Unless noted, % is set by controls: 0 for no effect and ±100 for the full control effect.

SMILES	TDP1 cell noCPT	TDP1 cell CPT	IL-1B inflam inh	HT1080NT lethal	HT1080 IDH1KD tx
c1csc(-c2nc(N3CCOCC3)c3ccccc3n2)c1	?	?	-17	-20%	-21%
CCOC(=O)C1=C(C)NC(=O)NC1c1ccc([N+](=O)[O-])o1 (centres undefined)	-27%	?	-8	1%	2%
COc1cccc(-c2c(-c3cc(OC)cc(OC)c3)n(C)c3ccc(-c4cnc(OC)nc4)cc23)c1	15µM*	?	-4	-4%	2%
O=C(NNC(=O)c1cc(Br)ccc1Cl)c1csc(N2CCOCC2)n1	2%	-1%	i	-1%	-16%
CC1CCN(C(=O)c2[nH]cnc2C(=O)Nc2ccc(Cl)cc2)CC1	?	?	-17	6%	10%
c1ccc(CCc2nnc3n2CCN(Cc2ccc4ccccc4n2)CC3)cc1	-30%	?	.	.	.
COc1ccc(C)cc1NC(=O)CSc1nc(=O)n(Cc2ccccn2)c2c1CCC2	21µM*	?	.	.	.
O=C(NCC1Cc2cccc(-c3ccccn3)c2O1)c1cnn2cccnc12 (centres undefined)	2%	-5%	.	.	.
CC(=O)Nc1ccc(S(=O)(=O)NNC(=O)c2cccc([N+](=O)[O-])c2)cc1	-8%	-2%	12	20%	-1%
Cc1ccc([C@H]2C[C@H](n3cc(C4CC4)nn3)[C@@H](O)CN2CC2CCCCC2)cc1	18µM*	?	-13	?	?
Cc1oc(-c2ccc(Cl)cc2)cc1C(=O)/C(C#N)=C/Nc1ccccc1	?	?	43	5%	0%
Cc1cc(C)c(N=Cc2c(O)n(-c3nccs3)c(=O)c3ccccc23)c(C)c1	16µM*	?	?	4%	-3%
Cc1cc2nc(C)n(CCCNC(=O)Nc3ccc(F)cc3)c2cc1C	23µM*	?	?	-7%	-16%
Cc1ccc(CNC(=O)C2CCC(CNS(=O)(=O)c3ccc4c(c3)CCCC(=O)N4)CC2)cc1 (centres undefined)	-3%	0%	.	.	.
Cc1cc(C)cc(N(CC(=O)NC2CCCC2)C(=O)CNC(=O)c2cccs2)c1	-5%	-7%	-20	2%	0%
O=C(Nc1ccc(Br)cc1)c1cc(Br)c(Br)s1	19µM*	?	.	.	.
CC(C)N(C(=O)CSc1nc2ccccc2n1Cc1ccccc1)C(C)C	?	?	9	5%	3%
COc1ccc(CN(C)C[C@@H]2OCCCC[C@H](C)Oc3ccc(NC(=O)Nc4ccc(F)cc4)cc3C(=O)N([C@H](C)CO)C[C@H]2C)cc1	?	?	?	21µM*	?
CCN(CC)S(=O)(=O)c1ccc2c(c1)N(CC(=O)N1CCC(C(N)=O)CC1)C(=O)CO2	3%	21%	15	16%	9%
COc1ccc(C(=O)N(c2ccc(C)cc2)S(=O)(=O)c2ccc(C)cc2)cc1	23µM*	18µM*	.	.	.
O=C(C[C@H]1C[C@H](C(=O)N2CCOCC2)[C@@]2(CCC3CCCC3)c3[nH]c4cc(-c5ccco5)ccc4c3CCN2C1=O)NCCc1ccccn1	?	?	-52*	21µM*	?
COc1ccccc1N=C1NC(=O)/C(=C/c2ccc(N(C)C)cc2)S1	1.8µM*	2.1µM*	4	7.3µM*	3.3µM*
COc1cccc(C2C3=C(N=c4s/c(=C\c5cccc(O)c5)c(=O)n42)c2ccccc2CC3)c1OC (centres undefined)	?	-116%	-57*	-23%	?
C[C@H](NC(=O)c1[nH]cnc1C(=O)Nc1ccccc1)c1ccccc1	?	?	4	-13%	-14%
CCc1cccc2c(-c3csc(=NC)n3C)c[nH]c12	?	?	-73*	-28%	-18%
SMILES	TDP1 cell noCPT	TDP1 cell CPT	IL-1B inflam inh	HT1080NT lethal	HT1080 IDH1KD tx
COc1cc(S(=O)(=O)Nc2ccc(Br)cc2)ccc1N	?	-25%	-8	-3%	-1%
O=C(O)C=C(Br)Br	2%	16%	-7	8%	7%
CCc1ccc(N(CC)C(=O)Cn2nc(Cc3cccnc3)c3ccccc3c2=O)cc1	?	-26%	.	.	.
CCc1nn(C(C)C(=O)N2CCN(c3cccc(C(F)(F)F)c3)CC2)c(=O)c2cc3occc3n12 (centres undefined)	23µM*	?	.	.	.
CC(C)(Oc1ccc(Cl)cc1)C(=O)OCC(=O)NCCc1ccccc1	5%	-28%	13	18%	1%
CCN(CC)S(=O)(=O)c1ccc2c(c1)N(CC(=O)N1CCN(c3ccc(OC)cc3)CC1)C(=O)CO2	?	21µM*	.	.	.
COc1cccc(NC(=O)CCCN2C(=O)C3CC=CCC3C2=O)c1 (centres undefined)	4%	-2%	2	?	10µM*
O=S(=O)(Nc1cccc(C(F)(F)F)c1)c1ccc(-c2cnc(C3CC3)o2)cc1	2.6µM*	3.7µM*	.	.	.
CCCCC(=O)NC(=S)NNC(=O)c1ccc(OC)cc1	3.3µM*	4.6µM*	205	?	?
O=S(=O)(c1ccc(N2CCN(CCO)CC2)nc1)N1CCOCC1	2%	8%	-7	-5%	0%
O=C(N/N=C/c1ccccc1OCc1ccccc1Cl)c1cccnc1	23µM*	?	49	?	-2%
Cc1ncc(C(O)c2ccccc2)n1Cc1ccccc1 (centres undefined)	23µM*	?	15	-6%	-2%
CCN(C(=O)COC(=O)c1ccc(Br)o1)C1CCCCC1	-27%	5%	20	14%	3%
Cc1cccc(OCCCN2C(=O)C(=O)c3cc(C)ccc32)c1	0.92µM*	1.6µM*	4	-20%	-1%
CN1CCN(C2=C(Cl)C(=O)c3ccccc3C2=O)CC1	2.6µM*	2.3µM*	-104*	?	?
Cc1cc(NO)c(C(C)C)cc1N=O	10µM*	8.2µM*	-85*	-19%	-21%
COc1ccc(NC(=O)CSCc2cc(=O)n3nc(C4CC4)sc3n2)cc1	-17%	-5%	-5	1%	9%
Cc1cccc(N2C(=O)N(Cc3ccc(C(C)(C)C)cc3)c3ccccc3S2(=O)=O)c1	21µM*	?	.	.	.
Cc1ccccc1NC(=S)NC1(C)CCS(=O)(=O)C1 (centres undefined)	-22%	-4%	5	3%	10%
